The record followed here is PubChem BioAssay.

Active and inactive are the calls of the source. Rule as the data show it, unless noted: active = inhibition above about 30%; inactive = the rest.

A short description of one assay: yeast transport mutant growth inhibition pilot in 384-well plates, post-Golgi transport modulator project (AID 636; in the data active = inhibition above about 31%). To be noted: absorbance 615 nm, about 18 h, stronger effect = higher value.
For `C=CCSc1nnc(-c2ccccc2NC(C)=O)c(=O)[nH]1`, the inhibition (as a rule, the relative decrease from the control value, in per cent) was -3.03% (inactive).

On to `CNC(=O)CSc1nnc(-c2cccc(S(=O)(=O)N3CCOCC3)c2)n1-c1ccc(F)cc1`, for which the inhibition is 0% (inactive).

As for `O=C(NCc1ccccc1)C1CCN(S(=O)(=O)N2CCCCCC2)CC1`, the inhibition is 6.49% (inactive).

Turning to `CC(C(=O)N1CCc2ccccc21)N1CCc2ccccc2C1` (stereo not drawn), the inhibition is -0.53% (inactive).

With `CCCNC(=O)c1ccccc1C(=O)NCCC`, the inhibition was 4.16% (inactive).

For `CCCC(C)c1nnc(NC(=O)C2CCCO2)s1` (stereo not drawn), the inhibition was -7.33% (inactive).

`CCN(CC)S(=O)(=O)c1cccc2c(N(C)C)cccc12`: the inhibition is -4.93% (inactive).

`O=C1CC(C2CCCO2)C(=O)N1Cc1ccccc1` (stereo not drawn): the inhibition was -6.08% (inactive).

`O=c1[nH]c(SCc2cc(=O)n3ccccc3n2)nc2c1CCC2`: the inhibition was -2.76% (inactive).

In the case of `COC(=O)c1cc2oc(C)cc2n1CC(=O)N(C)c1ccccc1`, the inhibition was -1.92% (inactive).

On to `Cc1cc(NC(=O)Cn2cnc3c2c(=O)n(C)c(=O)n3C)n(-c2ccccc2)n1`, for which the inhibition was -7.97% (inactive).

For the compound `CCc1nnc(NC(=O)c2cc3c(s2)CCCCC3)s1`, the inhibition is -1.17% (inactive).

As for `Cc1ccc(-c2ccc(=O)n(CCC(=O)NCc3ccccn3)n2)cc1`, the inhibition was -3.95% (inactive).

In the case of `CCC(=O)N1CCc2cc(S(=O)(=O)CCC(=O)Nc3c(C)n(C)n(-c4ccccc4)c3=O)ccc21`, the inhibition was -2.93% (inactive).

Turning to `CC(=O)N1CCc2cc(S(=O)(=O)NCCC3=CCCCC3)ccc21`, the inhibition is -3.29% (inactive).

Turning to `COc1cccc(-n2nc(C(=O)Nc3ccc4c(c3)OCO4)c3ccccc3c2=O)c1`, the inhibition was -2.16% (inactive).

Take `COCCCNS(=O)(=O)c1ccc2c(c1)CCN2C(C)=O`: the inhibition is -0.13% (inactive).

Take `Cc1ccc(S(=O)(=O)N2CCC(C(=O)NCCN3CCCCCC3)CC2)cc1`: the inhibition was 0.13% (inactive).

Turning to `CCN(CC)c1ccc(-c2nn3c(-c4cccnc4)nnc3s2)cc1`, the inhibition was -5.92% (inactive).

Regarding `Cc1cccc(-c2c3c(=O)n(C)c(=O)n(C)c3cn2-c2ccc(O)cc2)c1`, the inhibition was -3.11% (inactive).

With `CCOC(=O)c1[nH]c2ccc(OC)cc2c1NC(=O)CCN1CCC(C)CC1`, the inhibition is -3.12% (inactive).

As for `CCS(=O)(=O)N1CCCC(C(=O)NCc2ccccc2Cl)C1` (stereo not drawn), the inhibition is -7.6% (inactive).

In the case of `Cc1ccc(N2CC(C)Cn3c2nc2c3c(=O)n(CC(=O)OCc3ccccc3)c(=O)n2C)cc1C` (stereo not drawn), the inhibition was -4.32% (inactive).

The next assay in a line: growth suppression of yeast trafficking mutant, preliminary HTS, modulators of trafficking downstream of Golgi apparatus project, 1536-format plate, OD 615 nm (AID 637). The conditions noted are these: yeast transport mutant growth, absorbance 615 nm, 18 h; stronger effect = higher value.
On to `CC1Cc2nc(SCC(=O)Nc3ccc(F)cc3F)n(C)c(=O)c2S1` (stereo not drawn), for which the inhibition was 2.7% (inactive).

For the compound `COC(=O)CCn1nnc(-c2cccs2)n1`, the inhibition is 4.1% (inactive).

As for `CCN(C#N)c1nc(NC(C)C)nc(NC(C)C)n1`, the inhibition was -7.17% (inactive).

As to `COc1ccccc1C(=O)Nc1ccc(S(=O)(=O)N2CCCC2)cc1`, the inhibition is 0.49% (inactive).

`COC(=O)c1[nH]c2ccccc2c1NC(=O)CN1CCC(C(N)=O)(N2CCCCC2)CC1`: the inhibition is 0.49% (inactive).

Consider `CC(O)c1c(OCc2ccccc2)ncnc1OCc1ccccc1` (stereo not drawn), for which the inhibition was 1.48% (inactive).

For `Cc1c(C(=O)OC(C)C)[nH]c2c1C(=O)CCC2`, the inhibition is -6.29% (inactive).

With `CC(C)CNC(=O)C1C2C=CC(C2)C1C(=O)O` (stereo not drawn), the inhibition is -1.77% (inactive).

With `COc1cccc(Cn2c(Oc3ccccc3)nc3c2c(=O)n(C)c(=O)n3C)c1`, the inhibition is 6.07% (inactive).

With `CC(C)(C)NC(=O)Cn1nnc(-c2cccs2)n1`, the inhibition is 0% (inactive).

As for `COc1cc(CN2CCN(C(=O)CC(C)C)CC2)cc(OC)c1O`, the inhibition was -4.6% (inactive).

Take `CCn1c(C)nc2cc(C(=O)OCCC(F)(F)F)ccc21`: the inhibition was 7.67% (inactive).

As for `CCn1c(CC(=O)Nc2cccc(OC)c2)nnc1SCC(=O)Nc1nccs1`, the inhibition was -2.26% (inactive).

Consider `CCOc1cc(NC(=O)c2ccco2)c(OCC)cc1NC(=O)CCC(=O)NCc1cccnc1`, for which the inhibition was -4.17% (inactive).

Take `CCN(CC)c1ccc(CNc2ccc(Br)cn2)cc1`: the inhibition was -3.11% (inactive).

Consider `CCOc1ccccc1C(=O)NCCC(=O)O`, for which the inhibition was 11.3% (inactive).

As to `Cc1ccc(-c2csc3nnc(SCC(=O)NCc4ccco4)n23)cc1`, the inhibition is -4.19% (inactive).

As to `C=CCSc1nnc(-c2ccccc2NC(C)=O)c(=O)[nH]1`, the inhibition was -0.36% (inactive).

Turning to `CNC(=O)CSc1nnc(-c2cccc(S(=O)(=O)N3CCOCC3)c2)n1-c1ccc(F)cc1`, the inhibition was -2.5% (inactive).

As to `O=C(NCc1ccccc1)C1CCN(S(=O)(=O)N2CCCCCC2)CC1`, the inhibition was -6.23% (inactive).

As for `CC(C(=O)N1CCc2ccccc21)N1CCc2ccccc2C1` (stereo not drawn), the inhibition was -3.11% (inactive).

With `CCCNC(=O)c1ccccc1C(=O)NCCC`, the inhibition is 18.9% (inactive).

As for `CCCC(C)c1nnc(NC(=O)C2CCCO2)s1` (stereo not drawn), the inhibition is -3.06% (inactive).

Take `CCN(CC)S(=O)(=O)c1cccc2c(N(C)C)cccc12`: the inhibition was -4.52% (inactive).

Consider `O=C1CC(C2CCCO2)C(=O)N1Cc1ccccc1` (stereo not drawn), for which the inhibition was -0.66% (inactive).

Take `O=c1[nH]c(SCc2cc(=O)n3ccccc3n2)nc2c1CCC2`: the inhibition was -2.22% (inactive).

Turning to `COC(=O)c1cc2oc(C)cc2n1CC(=O)N(C)c1ccccc1`, the inhibition was -2.17% (inactive).

Regarding `Cc1cc(NC(=O)Cn2cnc3c2c(=O)n(C)c(=O)n3C)n(-c2ccccc2)n1`, the inhibition was 0.83% (inactive).

As for `CCc1nnc(NC(=O)c2cc3c(s2)CCCCC3)s1`, the inhibition is -3.44% (inactive).

`Cc1ccc(-c2ccc(=O)n(CCC(=O)NCc3ccccn3)n2)cc1`: the inhibition was 0.81% (inactive).

Take `CCC(=O)N1CCc2cc(S(=O)(=O)CCC(=O)Nc3c(C)n(C)n(-c4ccccc4)c3=O)ccc21`: the inhibition was -10.7% (inactive).

Regarding `CC(=O)N1CCc2cc(S(=O)(=O)NCCC3=CCCCC3)ccc21`, the inhibition was -2.22% (inactive).

In the case of `COc1cccc(-n2nc(C(=O)Nc3ccc4c(c3)OCO4)c3ccccc3c2=O)c1`, the inhibition was -1.27% (inactive).

Consider `COCCCNS(=O)(=O)c1ccc2c(c1)CCN2C(C)=O`, for which the inhibition was -0.32% (inactive).

On to `Cc1ccc(S(=O)(=O)N2CCC(C(=O)NCCN3CCCCCC3)CC2)cc1`, for which the inhibition was 2.13% (inactive).

For `CCN(CC)c1ccc(-c2nn3c(-c4cccnc4)nnc3s2)cc1`, the inhibition was -7.1% (inactive).

For the compound `Cc1cccc(-c2c3c(=O)n(C)c(=O)n(C)c3cn2-c2ccc(O)cc2)c1`, the inhibition is -2.38% (inactive).

Turning to `CCOC(=O)c1[nH]c2ccc(OC)cc2c1NC(=O)CCN1CCC(C)CC1`, the inhibition was -8.73% (inactive).

On to `CCS(=O)(=O)N1CCCC(C(=O)NCc2ccccc2Cl)C1` (stereo not drawn), for which the inhibition was -3.61% (inactive).

In the case of `Cc1ccc(N2CC(C)Cn3c2nc2c3c(=O)n(CC(=O)OCc3ccccc3)c(=O)n2C)cc1C` (stereo not drawn), the inhibition is 1.97% (inactive).
